{
  "source": "PubChem BioAssay AID1347150",
  "about": "(National Center for Advancing Translational Sciences (NCATS), 2019)",
  "note": "Inconclusive results are not listed. The source made the active and inactive calls. Calls follow the shape of the dose curve; as a rule, active = well fitted curve in the direction sought with a large enough effect; inconclusive = small, poorly fitted or top-dose-only effect, or another doubt; inactive = no such curve, though single readings can be large or run the other way.",
  "data": [
    {"test_system": "Zika virus NS2B-NS3 protease (linked)", "test": "Optimization screen NINDS AMC qHTS for Zika virus inhibitors: Linked NS2B-NS3 protease assay", "conditions": "recombinant linked NS2B-NS3 protease, AMC fluorogenic substrate; series mostly up to 52.5 µM", "from_the_text": "Avindra Nath, Ph.D., National Institute of Neurological Disorders and Stroke (NINDS), Bethesda, MD\nRadhakrishnan Padmanabhan, Ph.D., Georgetown University (GU), Washington D.C.\nZika Virus causes congenital defects, including microcephaly and is associated with Guillain-Barre syndrome, eningoencephalitis and myelitis in infected adult. […] Using a target-based approach, we hope to establish a screening paradigm to uncover novel, cell-active NS2B-NS3 protease (Zika Virus) specific inhibitors from NCATS' collection of small molecules using qHTS.\nFour assay panel was created to identify potential Zika Virus inhibitors. Namely, (1) GU unlinked NS2B-NS3 AMC tagged protease qHTS, (2) GU unlinked NS2B-NS3 Rhodamine tagged protease qHTS, (3) NINDS linked NS2B-NS3 AMC tagged protease qHTS, (4) NINDS linked NS2B-NS3 Rhodamine tagged protease qHTS. Active compounds were re-acquired and re-screened to confirm inhibition. Inhibitors were further screened against various confirmatory and counterscreens in dose response format.\nEarly Translation Branch (ETB)\nNational Center for Advancing Translational Sciences (NCATS), Rockville, MD\nNational Institute of Health (NIH), Bethesda, Maryland\nFor the linked assay, Nath lab (NINDS) provided the purified linked NS2B-NS3 protease which is consists of hydrophilic domain of NS2B linked to the NS3 protease domain by a flexible (-GGGGSGGGG-) linker. Control compound aprotinin is obtained from Thermo Scientific (#78432; Waltham, Massachusetts). NS2B-NS3 AMC substrate (Bz-Nle-Lys-Arg-Arg-AMC; Nle-KRR-AMC) purchased from Bachem (#I-1995; Torrance, CA). Ac-VKTGKR-AMC purchased from Genscript or Bachem, Ac-FAAGKR-AMC purchased from Genscript, Ac-GLVKRR-AMC purchased from Genscript, Ac-LKKR-AMC purchased from Genscript.\nNINDS AMC linked NS2B-NS3 protease qHTS protocol:\nBriefly, 3 microL of Zika virus linked NS2B-NS3 protease (1 nM for linked final concentration), in assay buffer (10 mM Tris-HCl pH 8.0 with 0.01% Tween 20) was dispensed into a 1,536-well solid-bottom black plate (Greiner Bio One, Monroe, NC). Twenty-three nL of compounds (final concentration range 7.28 nM to 114 microM) or control Aprotinin (final concentration range 3.47 nM to 114 microM) were transferred via Wako Pin-tool (Wako Automation, Richmond, VA). Samples were incubated (room temperature, protected from light) for 15 minutes followed by a 1 microL AMC substrate addition of (final concentration of 10 microM; Km = 18.3 µM). Plates were then read immediately on a ViewLux High-throughput CCD imager (PerkinElmer, Waltham, MA) equipped with standard UV fluorescence optics (340(30) nm excitation, 450(20) nm emission) then incubated (room temperature, protected from light) for 15 minutes (~20% conversion). The change in fluorescence intensity over the 15-minute reaction period was normalized against no-inhibitor and no-enzyme controls and the resulting percent inhibition data were fitted to a 4-parameter Hill equation. Aprotinin was used as the intraplate control.", "values": [
      {"smiles": "CN1CC[C@@]23CCCC[C@@H]2[C@@H]1Cc1ccc(O)cc13", "outcome": "inactive"},
      {"smiles": "CC(C)OC(=O)Nc1ccccc1", "outcome": "inactive"},
      {"smiles": "CC(C)=CCN1CC[C@@]2(C)c3cc(O)ccc3C[C@@H]1[C@@H]2C", "outcome": "inactive"},
      {"smiles": "C[C@@H]1O[C@@H](O[C@H]2C[C@@H](O)[C@]3(CO)C4C(CC[C@]3(O)C2)[C@@]2(O)CC[C@H](C3=CC(=O)OC3)[C@@]2(C)C[C@H]4O)[C@H](O)[C@H](O)[C@H]1O", "note": "(stereo partly specified)", "outcome": "inactive"},
      {"smiles": "CC1O[C@@H](O[C@@H]2C(O)C[C@H](O[C@@H]3C(O)C[C@@H](OC4CC[C@@]5(C)C6CC[C@]7(C)C(C8=CC(=O)OC8)CC[C@@]7(O)C6CC[C@@H]5C4)OC3C)OC2C)CC(O)[C@H]1O", "note": "(stereo partly specified)", "outcome": "inactive"},
      {"smiles": "C=CCN1CC[C@]23CCCCC2[C@H]1Cc1ccc(O)cc13", "note": "(stereo partly specified)", "outcome": "inactive"},
      {"smiles": "C[C@@H]1[C@@H]2Cc3ccc(O)cc3[C@@]1(C)CCN2CCc1ccccc1", "outcome": "inactive"},
      {"smiles": "Cc1ccc2c(c1)[C@]13CCCC[C@@H]1[C@H](C2)N(C)CC3", "outcome": "inactive"},
      {"smiles": "C[C@@H]1O[C@@H](O[C@H]2C[C@@H](O)[C@]3(CO)[C@H]4[C@H](O)C[C@]5(C)[C@@H](C6=CC(=O)OC6)CC[C@]5(O)[C@@H]4CC[C@]3(O)C2)[C@H](O)[C@H](O)[C@H]1O", "outcome": "inactive"},
      {"smiles": "CC1OC(O[C@H]2C[C@@H](O)[C@]3(CO)[C@H]4[C@H](O)C[C@]5(C)[C@@H](C6=CC(=O)OC6)CC[C@]5(O)[C@@H]4CC[C@]3(O)C2)C(O)C(O)C1O", "note": "(stereo partly specified)", "outcome": "inactive"},
      {"smiles": "CO[C@H]1[C@@H](O)CC(OC2[C@@H](O)CC(OC3[C@@H](O)C[C@H](OC4CC[C@@]5(C)C(CCC6C5CC(O)[C@]5(C)[C@H](C7=CC(=O)OC7)CCC65O)C4)O[C@@H]3C)O[C@@H]2C)O[C@@H]1C", "note": "(stereo partly specified)", "outcome": "inactive"},
      {"smiles": "COC1C(O)C(C)O[C@@H](OC2CC[C@@]3(C)C4CC[C@]5(C)C(C6=CC(=O)OC6)CC[C@@]5(O)C4CC[C@@H]3C2)C1O", "note": "(stereo partly specified)", "outcome": "inactive"},
      {"smiles": "C[C@@H]1[C@@H]2Cc3ccc(O)cc3[C@@]1(C)CCN2CC1CC1", "outcome": "inactive"},
      {"smiles": "C=CCN1CCC2(C)c3cc(O)ccc3CC1C2C", "note": "(stereo unspecified)", "outcome": "inactive"},
      {"smiles": "CC[C@H](C)[C@H]1O[C@]2(C=C[C@@H]1C)C[C@@H]1C[C@@H](C/C=C(\\C)[C@@H](O[C@H]3C[C@H](OC)[C@@H](O[C@H]4C[C@H](OC)[C@@H](O)[C@H](C)O4)[C@H](C)O3)[C@@H](C)/C=C/C=C3\\CO[C@@H]4[C@H](O)C(C)=C[C@@H](C(=O)O1)[C@]34O)O2", "outcome": "inactive"},
      {"smiles": "C[C@H]1O[C@@H](O[C@H]2[C@@H](O)C[C@H](O[C@H]3[C@@H](O)C[C@H](O[C@H]4CC[C@]5(C)C6CC[C@]7(C)[C@@H](C8=CC(=O)OC8)CC[C@]7(O)C6CC[C@@H]5C4)O[C@@H]3C)O[C@@H]2C)C[C@H](O)[C@@H]1O", "note": "(stereo partly specified)", "outcome": "inactive"},
      {"smiles": "CN1CC[C@@]23CCCCC2C1Cc1ccc(O)cc13", "note": "(stereo partly specified)", "outcome": "inactive"},
      {"smiles": "C[C@H]1O[C@@H](O[C@H]2[C@@H](O)C[C@@H](O[C@H]3[C@@H](O)C[C@H](O[C@H]4CC[C@@]5(C)[C@H](CC[C@@H]6[C@@H]5CC[C@]5(C)[C@@H](C7=CC(=O)OC7)CC[C@]65O)C4)O[C@@H]3C)O[C@@H]2C)C[C@H](O)[C@@H]1O", "outcome": "inactive"},
      {"smiles": "C=CCN1CCC2(C)c3cc(O)ccc3C[C@H]1[C@H]2C", "outcome": "inactive"},
      {"smiles": "C[C@H]1[C@H]2Cc3ccc(O)cc3[C@]1(C)CCN2CCc1ccccc1", "outcome": "inactive"},
      {"smiles": "C[C@H]1O[C@@H](O[C@H]2[C@@H](O)C[C@H](O[C@H]3[C@@H](O)C[C@H](O[C@H]4CC[C@@]5(C)[C@H](CC[C@@H]6[C@@H]5CC[C@]5(C)[C@@H](C7=CC(=O)OC7)CC[C@]65O)C4)O[C@@H]3C)O[C@@H]2C)C[C@H](O)[C@@H]1O", "outcome": "inactive"}
    ]}
  ]
}
